The text below walks through data of PubChem BioAssay AID1445 (SRMLSC, 2008).

Out of some 220,000 compounds screened, about 910 (0.41%) were called active.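 How the source made its calls: active means primary inhibition above the hit cutoff, then over 50% inhibition at one or more dose response concentrations (cut at about 23% in these data, passing the limit was not always enough); inconclusive means conflicting primary data, or primary hits not chosen for dose response; inactive means low primary inhibition, or under 50% at every dose.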 Only a selection was taken, and actives are over-represented in it overall. Results with a measured potency or affinity are listed apart.

In this experiment the target is Aminopeptidase N (Plasmodium falciparum (isolate 3D7)) (UniProt O96935). The experiment is described as follows: P. falciparum M1AAP inhibitors, biochemical, fluorogenic H-Leu-NHMec substrate, 1536-well (AID 1445).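 Further: plate controls were DMSO full reaction for no effect and no enzyme background for full effect.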 Conditions: recombinant M1AAP, H-Leu-NHMec fluorogenic kinetic assay; at 30 µM, stronger effect = higher value unless noted.
Sequence of Aminopeptidase N (Plasmodium falciparum (isolate 3D7)) (O96935 whole entry, looked up): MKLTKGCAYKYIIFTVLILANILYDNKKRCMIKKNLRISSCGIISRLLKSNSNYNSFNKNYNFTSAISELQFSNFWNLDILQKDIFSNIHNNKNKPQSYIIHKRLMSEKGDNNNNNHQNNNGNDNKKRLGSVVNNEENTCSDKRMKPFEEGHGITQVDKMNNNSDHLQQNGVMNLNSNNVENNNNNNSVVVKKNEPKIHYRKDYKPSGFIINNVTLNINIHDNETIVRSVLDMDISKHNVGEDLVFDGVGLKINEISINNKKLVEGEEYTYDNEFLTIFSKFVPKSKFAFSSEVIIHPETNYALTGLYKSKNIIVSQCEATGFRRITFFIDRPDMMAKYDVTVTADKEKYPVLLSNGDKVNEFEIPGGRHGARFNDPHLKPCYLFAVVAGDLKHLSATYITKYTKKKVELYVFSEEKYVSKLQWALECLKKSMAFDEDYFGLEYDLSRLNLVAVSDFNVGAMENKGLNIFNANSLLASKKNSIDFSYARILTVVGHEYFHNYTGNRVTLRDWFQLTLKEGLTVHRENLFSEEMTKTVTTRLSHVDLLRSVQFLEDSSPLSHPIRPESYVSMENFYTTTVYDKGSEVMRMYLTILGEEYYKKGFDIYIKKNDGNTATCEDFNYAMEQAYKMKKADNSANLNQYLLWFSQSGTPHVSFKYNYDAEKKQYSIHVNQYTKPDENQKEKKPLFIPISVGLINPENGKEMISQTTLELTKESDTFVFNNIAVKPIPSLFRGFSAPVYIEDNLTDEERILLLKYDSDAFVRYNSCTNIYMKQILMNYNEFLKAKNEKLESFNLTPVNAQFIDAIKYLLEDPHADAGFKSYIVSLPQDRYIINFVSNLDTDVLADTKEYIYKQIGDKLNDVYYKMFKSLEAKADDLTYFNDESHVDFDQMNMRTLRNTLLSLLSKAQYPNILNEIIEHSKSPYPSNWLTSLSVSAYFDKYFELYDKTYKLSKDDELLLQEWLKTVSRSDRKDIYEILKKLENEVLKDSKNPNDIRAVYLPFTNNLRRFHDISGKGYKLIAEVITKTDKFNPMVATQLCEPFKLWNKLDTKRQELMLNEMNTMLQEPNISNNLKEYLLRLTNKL
The inhibition is the relative decrease from the control value, in per cent. `CCCCCC(=O)N(O)C1CC(=O)N(c2ccccc2)C1=O` (stereo not given): the inhibition was 11.5% (inactive).
Next, `Cc1ccccc1-c1cnn(-c2cccc([N+](=O)[O-])c2)c1N`: 1.77% (inactive).
With `NS(=O)(=O)c1ccc(CCNC(=O)c2ccc(Cn3c(=O)[nH]c4ccccc4c3=O)cc2)cc1`, the inhibition is 4.04% (inactive).
Take `CC1(C)CC(=O)C2=C(C1)c1c(ccc3ccccc13)NC2c1ccco1` (stereo not given): the inhibition is 0.07% (inactive).
In the case of `Cc1noc(NS(=O)(=O)c2ccc(NC(=O)c3ccc(N4C(=O)c5ccccc5C4=O)cc3)cc2)c1C`, the inhibition is -1.13% (inactive).
As for `CN1CCN(c2ccc(NC(=O)c3ccccc3Br)cc2)CC1`, the inhibition was 3.56% (inactive).
Take `CCOC(=O)c1cc(-c2csc(-c3cccc(Cl)c3)n2)on1`: the inhibition is -3.06% (inactive).
As for `O=C1NC(=O)/C(=C/c2ccccc2OCc2ccccc2)S1`, the inhibition is 19.3% (inactive).
For the compound `CCOC(=O)Cc1cc(=O)n2[nH]c(-c3ccc(Cl)cc3)cc2n1`, the inhibition was 7.9% (inactive).
On to `CS(=O)(=O)N1CCN(c2ccc(NC(=S)NC(=O)c3ccccc3[N+](=O)[O-])cc2)CC1`, for which the inhibition is 2.8% (inactive).
For `Cc1cccc(N2C(=O)CCC2=O)n1`, the inhibition was -1.56% (inactive).
Take `O=C(NN1C(=O)c2ccccc2NC1c1ccccn1)c1ccc([N+](=O)[O-])cc1` (stereo not given): the inhibition was 2.53% (inactive).
Turning to `COc1cc(/C=C2\SC(=O)N(c3ccc(Cl)cc3)C2=O)cc([N+](=O)[O-])c1O`, the inhibition was 8.85% (inactive).
Next, `CC1=NNC(=O)C1Oc1ccccc1` (stereo not given): 3.86% (inactive); `O=C(NCc1ccccc1)C1=C[C@H](c2coc3ccccc3c2=O)C[C@H](OCCCCO)O1`: 6.04% (inactive).
As to `COc1ccc(-c2[nH]ncc2/C=C(/C#N)C(=O)NC2CCCCC2)cc1`, the inhibition is 7.83% (inactive).
For `Cc1ccc(S(=O)(=O)c2c(C)nn(C(C)(C)C)c2OC(=O)c2ccc(Br)o2)cc1`, the inhibition is 19.6% (inactive).
Take `O=C1CN2C(=Nc3ccc(Cl)cc3C2c2ccccc2)CN1` (stereo not given): the inhibition is 27.9% (active).
Consider `O=C(N/N=C/c1ccc(-c2cccc([N+](=O)[O-])c2)o1)c1ccc([N+](=O)[O-])cc1`, for which the inhibition is 2.39% (inactive).
Take `O=C(CNC(=O)c1ccccc1Br)N/N=C/c1ccccc1O`: the inhibition was -1.99% (inactive).
Consider `Cc1nn(C(=O)c2cccnc2)c(C)c1Sc1ccccc1`, for which the inhibition is 6.53% (inactive).
For the compound `CCC(C)NC(=O)COC(=O)c1csc2c1CCCC2` (stereo not given), the inhibition was 7.63% (inactive).
With `O=C(Nc1nccs1)c1ccc(NC(=O)C2CC=CCC2C(=O)O)cc1` (stereo not given), the inhibition was 8.55% (inactive).
On to `CC(NC(=O)c1ccccc1Cl)C(=O)O` (stereo not given), for which the inhibition was -7.3% (inactive).
For `CCC(C)NC(=O)C1CCN(S(=O)(=O)c2ccc(OC)cc2)CC1` (stereo not given), the inhibition was 4.22% (inactive).
